An excerpt weighted towards active compounds, which were near 7.9% of everything screened.
KB-3-1 tox: kills parental KB-3-1 adenocarcinoma cells | KB-3-1 viability, CellTiter-Glo ATP luminescence, 72 h | Potency, µM (highest dose often 46.1 µM), hits mostly cytotoxic | 400,000 tested, 1.4% active | AID 1347075; note: nearly all actives have a fitted effect of over 60% in size
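Parental KB-3-1 adenocarcinoma cells in phenol-red-free DMEM with 10% FBS were pin-treated with compounds at several concentrations, incubated 72 h at 37 °C, and viability read by CellTiter-Glo luminescence; concentration-effect curves were fitted after normalization.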
SW480 rereplic: inducers of DNA re-replication in SW480 colon cancer cells | SW480 DNA re-replication, Hoechst DNA content imaging, 48 h | Potency, µM (top dose mostly 46.1 µM), actives largely listed as activators | 340,000 tested, 1.8% active; note: nearly all actives have a fitted effect of over 55% in size
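250 cells/well; 23 nL cpd via pin tool; 48 hr, 37 C, 5% CO2; Hoechst 40 min; imager read of total nuclear intensity, ex 405/em 500-530 nm.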
HT1080NT lethal: kills 2HG-producing HT-1080-NT fibrosarcoma cells. HT-1080-NT fibrosarcoma viability, CellTiter-Glo ATP luminescence, 48 h. Potency, µM (top dose mostly 46.1 µM), actives largely listed as cytotoxic. 360,000 tested, 1.6% active. AID 686970;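 note: NT is the 2HG producing partner of a matched IDH1 knockdown line; nearly all actives have a fitted effect of over 55% in size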
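Toxicity toward the 2HG-producing NT line was scored as %Activity, normalised to DMSO and no-cell wells, from CellTiter-Glo luminescence after 48 hours' treatment.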
MCF10A rerep: inducers of DNA re-replication in MCF 10A breast cells. MCF 10A DNA re-replication, Hoechst nuclear intensity, 48 h. Potency, µM (top dose mostly 46.1 µM), hits mostly activators. 350,000 tested, 2.9% active; note: nearly all actives have a fitted effect of over 50% in size
KB-V1 MDR tox: KB-V1 MDR subline cytotoxicity; KB-V1 MDR cells viability, CellTiter-Glo, 72 h; 400,000 tested, 3.4% active; Potency, µM (top dose mostly 46.1 µM), usual class: cytotoxic; AID 1347076; note: nearly all actives have a fitted effect of over 60% in size
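Following 72 h at 37 degrees C with compound, KB-V1 cell viability was read by CellTiter-Glo luminescence, medium being phenol-red-free DMEM plus 10% FBS; concentration-response parameters came from normalized, curve-fitted qHTS data.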
HT1080 IDH1KD tx: HT-1080 IDH1 knockdown cell toxicity (counter line). HT-1080 IDH1 knockdown viability, ATP luminescence, 48 h. Potency, µM (doses to about 46.1 µM), most hits filed as cytotoxic. 360,000 tested, 2% active. AID 686971
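In this qHTS, HT-1080 cells depleted of IDH1 are exposed for 48 h at 37 °C to compound titrations. Toxicity is scored from CellTiter-Glo luminescence, with DMSO as full viability and medium alone as none.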
Numbers stand for hits; [ ] = dose if it differs, or a comment. Calls come from the whole dose curve; as a rule, active = well fitted curve in the direction sought with a large enough effect; inconclusive = small, poorly fitted or top-dose-only effect, or another doubt; inactive = no such curve, though single readings can be large; an effect the other way counts as inactive or inconclusive.

How did Cc1nn(C)c(C(=O)NC2C3CC4CC(C3)CC2C4)c1Cl (stereo not given) do in these assays?
KB-3-1 tox: inactive; SW480 rereplic: 23µM; HT1080NT lethal: inactive; MCF10A rerep: inactive; KB-V1 MDR tox: inactive; HT1080 IDH1KD tx: inactive

What do the screens show for `O=[N+]([O-])c1cnc2ccccc2c1`?
KB-3-1 tox: inactive; SW480 rereplic: inactive; HT1080NT lethal: inactive; MCF10A rerep: inactive; KB-V1 MDR tox: inactive; HT1080 IDH1KD tx: inactive

Results for COc1cccc(C2=NOC(C(=O)NCc3ccccc3)C2)c1 (stereo not given) ?
KB-3-1 tox: 12µM; SW480 rereplic: inconclusive; HT1080NT lethal: inconclusive; MCF10A rerep: 1.6µM; KB-V1 MDR tox: inconclusive; HT1080 IDH1KD tx: inconclusive

What do the screens show for `COc1ccc([C@H]2CC(=O)C=C(c3ccnc4ccc(Cl)cc34)C2)cc1`?
KB-3-1 tox: inconclusive; SW480 rereplic: inconclusive; HT1080NT lethal: 18µM; MCF10A rerep: inconclusive; KB-V1 MDR tox: inactive; HT1080 IDH1KD tx: 3.7µM

How did COc1ccc(C)cc1Nc1n[n+](-c2ccccc2)c(-c2cc(OC)c(OC)cc2Br)s1 do in these assays?
KB-3-1 tox: inconclusive; SW480 rereplic: inconclusive; HT1080NT lethal: inactive; MCF10A rerep: inactive; KB-V1 MDR tox: inactive; HT1080 IDH1KD tx: inactive

Results for COc1cccc(CNC(=O)C2CCN(C(=O)N3CC(C)Oc4ccccc43)CC2)c1 (stereo not given) ?
KB-3-1 tox: inactive; SW480 rereplic: inactive; HT1080NT lethal: inactive; MCF10A rerep: inactive; KB-V1 MDR tox: inactive; HT1080 IDH1KD tx: inactive

How did CCc1ccccc1NC(=O)Cn1c(=O)ccc2cc(S(=O)(=O)N3CCC(C)CC3)ccc21 do in these assays?
KB-3-1 tox: inactive; KB-V1 MDR tox: inactive

What do the screens show for `CC(C)c1nc2scc(-c3ccc(Cl)cc3)c2c(=O)n1N`?
KB-3-1 tox: inactive; SW480 rereplic: inactive; HT1080NT lethal: inactive; MCF10A rerep: inconclusive; KB-V1 MDR tox: inconclusive; HT1080 IDH1KD tx: inactive

Results for O=C(Cc1ccc(Cl)cc1)NCCS(=O)(=O)N1CCN(c2ccccc2F)CC1 ?
KB-3-1 tox: 13µM; SW480 rereplic: inconclusive; HT1080NT lethal: inconclusive; MCF10A rerep: 18µM; KB-V1 MDR tox: 7.3µM; HT1080 IDH1KD tx: inconclusive

How did COC(=O)c1ccccc1NC(=O)Nc1ncccc1C do in these assays?
KB-3-1 tox: inactive; SW480 rereplic: 21µM; HT1080NT lethal: inactive; MCF10A rerep: inactive; KB-V1 MDR tox: inactive; HT1080 IDH1KD tx: inactive

How did CC(C)COc1ccc(C(=O)Nc2ccc(NC(=O)c3ccco3)c(Cl)c2)cc1 do in these assays?
KB-3-1 tox: inactive; SW480 rereplic: inactive; HT1080NT lethal: inconclusive; MCF10A rerep: inconclusive; KB-V1 MDR tox: inactive; HT1080 IDH1KD tx: 14.6µM

What do the screens show for `CCN(CC)c1ccc(/C=N/NC(=S)NC)c(O)c1`?
KB-3-1 tox: 9.2µM; SW480 rereplic: inactive; HT1080NT lethal: inactive; MCF10A rerep: 1.3µM; KB-V1 MDR tox: inactive; HT1080 IDH1KD tx: inactive

How did COC(=O)c1cc(Nc2cc(C)c3ccc(O)cc3n2)cc(C(=O)OC)c1 do in these assays?
KB-3-1 tox: inactive; SW480 rereplic: inconclusive; HT1080NT lethal: inactive; MCF10A rerep: 14.6µM; KB-V1 MDR tox: inactive; HT1080 IDH1KD tx: inactive

Results for Cc1cc(C)c(C)c(OCCOCCNCc2ccccc2)c1 ?
KB-3-1 tox: inactive; SW480 rereplic: inconclusive; HT1080NT lethal: inactive; MCF10A rerep: inconclusive; KB-V1 MDR tox: 15µM; HT1080 IDH1KD tx: inactive

Results for COc1ccc(Cl)cc1C(=O)Nc1nc(C)cc(C)n1 ?
KB-3-1 tox: inactive; SW480 rereplic: inactive; HT1080NT lethal: inactive; MCF10A rerep: inactive; KB-V1 MDR tox: inactive; HT1080 IDH1KD tx: inactive

Results for CC(=O)N1C=CN(C(C)=O)C(c2cn(C)c3ccccc23)C1c1cn(C)c2ccccc12 (stereo not given) ?
KB-3-1 tox: inconclusive; SW480 rereplic: inactive; HT1080NT lethal: inactive; MCF10A rerep: inactive; KB-V1 MDR tox: 23µM; HT1080 IDH1KD tx: inactive[9.24 µM]

How did COc1cccc(/C=N/Nc2cc(Cl)nc(C)n2)c1O do in these assays?
KB-3-1 tox: inactive; SW480 rereplic: 0.29µM; HT1080NT lethal: inactive; MCF10A rerep: 7.3µM; KB-V1 MDR tox: inconclusive; HT1080 IDH1KD tx: inactive

Results for CCCCCCn1c(CN2CCCCC2CC)nc2c1c(=O)n(C)c(=O)n2C (stereo not given) ?
KB-3-1 tox: inactive; SW480 rereplic: inactive; HT1080NT lethal: inactive; MCF10A rerep: inactive; KB-V1 MDR tox: inactive; HT1080 IDH1KD tx: inactive

How did Cc1nn(C(C)(C)C)c(OC(=O)c2cccs2)c1Sc1ccccc1 do in these assays?
KB-3-1 tox: inactive; SW480 rereplic: inactive; HT1080NT lethal: inactive; MCF10A rerep: inconclusive; KB-V1 MDR tox: inactive; HT1080 IDH1KD tx: inactive

How did CCCCNCCOCCOc1ccccc1-c1ccccc1 do in these assays?
KB-3-1 tox: inactive; SW480 rereplic: inconclusive; HT1080NT lethal: inactive; MCF10A rerep: inactive; KB-V1 MDR tox: 18.4µM; HT1080 IDH1KD tx: inactive

What do the screens show for `Cc1ccc2nc(N3C(=O)C(O)=C(C(=O)c4ccc(C)o4)C3c3ccco3)sc2c1` (stereo not given)?
KB-3-1 tox: inactive; SW480 rereplic: inactive; HT1080NT lethal: inactive; MCF10A rerep: 18µM; KB-V1 MDR tox: inactive; HT1080 IDH1KD tx: inactive

How did COc1ccc(C)cc1NC(=O)c1ccc2c(=O)n3c(nc2c1)CCCCC3 do in these assays?
KB-3-1 tox: inactive; SW480 rereplic: inactive; HT1080NT lethal: inactive; MCF10A rerep: inactive; KB-V1 MDR tox: inactive; HT1080 IDH1KD tx: inconclusive

What do the screens show for `O=S(=O)(c1ccc(-c2cnc(C3CC3)o2)cc1)N1CCN(c2ccccc2F)CC1`?
KB-3-1 tox: inactive; KB-V1 MDR tox: inactive

Results for CCOc1ccc(Nc2oc(-c3ccc(Cl)cc3)nc2C#N)cc1 ?
KB-3-1 tox: inconclusive; SW480 rereplic: inconclusive; HT1080NT lethal: inactive; MCF10A rerep: 20.6µM; KB-V1 MDR tox: inconclusive; HT1080 IDH1KD tx: inconclusive

What do the screens show for `CCOCCCNC(=S)NNC(=O)CCn1nc(C)c(Br)c1C`?
KB-3-1 tox: inactive; SW480 rereplic: inconclusive; HT1080NT lethal: 0.89µM; MCF10A rerep: inactive; KB-V1 MDR tox: 15µM; HT1080 IDH1KD tx: 2.5µM

What do the screens show for `COCCNC(=O)CSc1nc2cc(OC)c(OC)cc2c(=O)n1CCc1ccc(S(N)(=O)=O)cc1`?
KB-3-1 tox: inactive; SW480 rereplic: inactive; HT1080NT lethal: inactive; MCF10A rerep: inactive; KB-V1 MDR tox: inactive; HT1080 IDH1KD tx: inactive
